# From PubChem
# HMGR II inh = inhibitors of class II HMG-CoA reductase from Enterococcus faecalis; inhibition, % at 10 µM; hit rate 0.41% among 190,000; purified E. faecalis HMGR, NADPH absorbance 340 nm kinetic; AID 1066;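 active means inhibition above a set limit, the median over all tested compounds plus 3 SD, cut at about 9.5% in these data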;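 further: enzyme runs in reverse so mevalonate oxidation gives rising NADPH absorbance; 0% = complete reaction with DMSO and 100% = background rate lacking mevalonate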
# Insulin prom up = MIN6 insulin promoter up-regulation; MIN6 insulin promoter-GFP reporter, high-content imaging; hits give high values; z-score at 5 µM; hit rate 0.3% among 190,000; AID 1625;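 active means z-score above 3 at 5 µM with at least 500 cells counted in the well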
# Autophagy mod = alters autophagy in cells | hit rate 0.98% among 190,000 | MEF GFP-LC3 puncta imaging; test concentration mostly 10 µM | calls only at 10 µM (by protocol) | AID 463193;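 active means percentage of spot-positive cells more than 3 SD above its plate mean, without a fluorescence outlier flag or 80% toxicity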;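 further: spot-positive cell cutoff set from DMSO-treated cells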
# INS promoter inh = TRM-6 insulin promoter activity inhibition | TRM-6 cells (human fetal islet line), insulin promoter-eGFP reporter, imaging; reporter expression induced with tamoxifen | inhibition, % at 2 µM | hit rate 0.9% among 130,000;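 active means inhibition above the mean plus 3 SD, with well images judged a real hit on visual review, cut at about 60% in these data, passing the limit was not always enough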
# * hit, by the source's call; i = inactive; ? = inconclusive; nt = no result shown; + = active, no number. Rows were chosen to be rich in hits. Some 1.9% of all compounds tested hit in one or more screens of this group.
SMILES,HMGR II inh,Insulin prom up,Autophagy mod,INS promoter inh
CCn1ncc(CN2CCCC(CNC(=O)c3ccc(F)cc3)C2)c1C (configuration not stated),-2,-0.13,i,-4
Cc1nc2ccc(S(=O)(=O)NCC(=O)N3CCc4ccccc4C3)cc2s1,1,0.73,i,-244
CCOC(=O)N1CCN(S(=O)(=O)c2ccc(C(=O)Nc3nc4c(s3)CC(C)CC4)cc2)CC1 (configuration not stated),-8,-1.1,+,nt
Cc1ccc(CONC(=O)/N=C/N(C)C)cc1,2,nt,i,-21
COc1cccc2sc(Nc3nnc(-c4cccs4)o3)nc12,-6,-0.26,+,nt
O=C(c1nc2ccccn2c1CNCCn1ccc2ccccc21)N1CCOCC1,nt,0.19,nt,nt
O=C(COc1ccccc1/C=C1\SC(=O)NC1=O)Nc1ccccc1,-5,-0.17,i,82*
COc1ccc2c(c1)c1nc3ccccc3nc1n2Cc1ccc(OC)c(OC)c1,-3,0.2,i,-62
CC1=CC2=NC(=O)CC(C)(C(=O)N(CC(=O)NC(C)C)C3CCCC3)N2C=C1 (configuration not stated),2,0.94,i,17
CCS(=O)(=O)c1nc(S(=O)(=O)c2ccc(C)cc2)c(NCCCN(C)C)s1,-4,nt,i,nt
O=C(CCn1c(=O)oc2ccccc21)NCc1cccs1,13*,0.21,i,56
O=C(CCN1CCC(c2ccccc2)C1)c1cccs1 (configuration not stated),-2,0.26,i,35
COc1cc2c(OC(C)=O)c3c(c(-c4ccc5c(c4)OCO5)c2cc1OC)C(=O)OC3,4,-1.6,+,nt
CCCOC(=O)Nc1sc2c(c1C(N)=O)CCCC2,3,0.91,i,nt
COC(=O)c1nc2ccc(N3CCOCC3)cc2c(C)c1C(=O)OC,0,-0.9,+,nt
Cc1nn(CC#N)c(=O)n1-c1ccc(Cl)cc1,-3,0.52,+,nt
Cc1cccc(C)c1NS(=O)(=O)c1ccc(OCCNS(C)(=O)=O)cc1,-2,0.69,i,nt
O=C(NCc1ccccc1)C(c1ccc(F)cc1)N(Cc1ccc2c(c1)OCO2)C(=O)Cn1nnc(-c2cccs2)n1 (configuration not stated),-2,nt,i,52
COc1ccc2nc(NC(=O)CS(=O)(=O)Cc3ccccc3)sc2c1,-7,0.27,+,nt
CC(C)COC(=O)NC1c2ccccc2Oc2ccccc21,nt,0.47,nt,nt
O=C(c1cccs1)N1CCC(c2ccccc2)C1 (configuration not stated),-6,0.68,i,79*
O=C(OCCCCN1C(=O)c2ccccc2C1=O)c1ccc(Br)o1,-1,-0.38,i,79*
Cc1cc(C)c2cc3c(N)c(C(=O)Nc4c(C)[nH]c(=O)[nH]c4=O)sc3nc2c1,-1,0.56,+,34
COc1ccc(CCNc2cc(N3CCN(C(=O)c4ccccc4F)CC3)ccc2[N+](=O)[O-])cc1OC,-2,?,+,50
O=C1CC2c3ccccc3C1C1C(=O)N(CCc3ccccc3)C(=O)C21 (configuration not stated),2,0.03,i,nt
SMILES,HMGR II inh,Insulin prom up,Autophagy mod,INS promoter inh
Oc1ccc(Cl)cc1C1=Nc2ccccc2N=C(c2ccco2)C1,-1,4.3*,+,-311
CN1CCN(c2ccc(CNS(=O)(=O)c3ccc(Cl)cc3)cc2)CC1,nt,0.06,nt,nt
O=C(Nc1ccccc1O)c1nc(Cl)ccc1Cl,5,1.1,i,36
c1ccc(C2CC(c3cccs3)=NN2c2ccccc2)cc1 (configuration not stated),nt,-0.75,nt,nt
O=C(NCCCN1CCOCC1)/C(=C/c1ccc(F)cc1)NC(=O)c1ccccc1,-1,0.35,i,46
CCCNc1c(F)c(F)c2c(C)c3ccccc3nc2c1F,1,nt,+,-160
CCN1C(=O)/C(=C\N(C)C)c2ccccc21,11*,nt,i,38
CCOc1ccccc1CNC(=O)c1cn(C)c(=O)c2c1c1ccccc1n2C,-5,nt,i,-38
O=S1(=O)CC=C(CSC(=S)NC2CCS(=O)(=O)C2)C1 (configuration not stated),15*,1.1,i,nt
CCN(CCNC(=O)C1CCCN(S(=O)(=O)CC)C1)c1ccccc1 (configuration not stated),-1,3.1*,i,-68
Cc1cccc(NC(=O)c2cc(-c3ccc(C)s3)nc3ccccc23)n1,-13,0.55,+,-23
NS(=O)(=O)c1ccc(NC(=O)C2Cc3ccccc3C(=O)O2)cc1 (configuration not stated),4,0.43,i,71*
CCCn1nnc(NC(=O)COc2ccc(C3CCCCC3)cc2)n1,-2,-0.16,i,100*
O=C(O)c1ccc(-c2ncc[nH]2)cc1,-6,0.31,i,80*
